PubChem BioAssay AID624417 (National Center for Advancing Translational Sciences (NCATS), 2012)
Hit rate of the full screen: of about 410,000 compounds, about 6,400 (1.6%) were called active. Another 20% or so got no clear call; they are omitted. The call rests on the fitted dose curve; in most records, active means well fitted inhibition curve with a large enough effect; inconclusive means small, poorly fitted or top-dose-only effect; inactive means no such curve, though single readings can be large or run the other way. What follows is part of a selection rich in actives, with near analogues and random picks from the rest.

Target: Glucagon-like peptide 1 receptor (Homo sapiens) (UniProt P43220)
Sequence (P43220 whole entry, looked up): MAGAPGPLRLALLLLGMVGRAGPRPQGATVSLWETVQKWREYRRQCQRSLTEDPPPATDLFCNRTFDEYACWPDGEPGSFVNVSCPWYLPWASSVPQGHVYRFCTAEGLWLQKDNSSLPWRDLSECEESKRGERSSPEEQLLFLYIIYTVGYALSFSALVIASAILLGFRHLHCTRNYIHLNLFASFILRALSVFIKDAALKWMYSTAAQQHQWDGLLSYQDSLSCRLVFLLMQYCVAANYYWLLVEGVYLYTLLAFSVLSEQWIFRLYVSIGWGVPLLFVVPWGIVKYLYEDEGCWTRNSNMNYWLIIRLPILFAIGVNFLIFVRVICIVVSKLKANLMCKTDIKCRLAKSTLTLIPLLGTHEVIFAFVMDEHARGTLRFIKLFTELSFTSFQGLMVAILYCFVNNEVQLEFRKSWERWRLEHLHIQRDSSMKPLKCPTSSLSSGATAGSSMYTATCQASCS
Test: qHTS of GLP-1 Receptor Inverse Agonists (Inhibition Mode); further: nearly all actives have a fitted effect of over 55% in size
Conditions: HEK293 GLP-1R CRE-luciferase, luminescence, 24 h, GLP-1R form is constitutively active; series mostly up to 38.3 µM; activity change, negative = inhibition: at the top concentration
How it was run: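 Luminescence readout: a drop in cAMP-driven luciferase signal flags inverse agonism at a constitutively active GLP-1R stably expressed in HEK293. Compound exposure lasted 24 hr at 37 deg C, 5% CO2.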
On the % scale 0 is the no-effect control and ±100 the full control effect; potency means the concentration at half of the fitted maximal effect.

Activity change, negative = inhibition, inactive:
O=C(O)C1CCCN1c1nc(Cl)ccc1[N+](=O)[O-] (stereo not drawn) -3.65%
O=C(Nc1ccccc1-c1nc2ccccc2[nH]c1=O)c1cccs1 42.6%
CCc1cccc(NC(=O)CN(c2ccc(C)c(C)c2)S(=O)(=O)c2ccsc2C(=O)OC)c1 8.25%
C[C@H]1CN([C@@H](C)CO)C(=O)c2cc(-c3ccccc3F)cnc2O[C@H]1CN(C)C(=O)C1CCOCC1 -13.6%
CCCNC(=O)C1(C)CCCN(C(=O)c2oc3ccccc3c2C)C1 (stereo not drawn) 17.5%
CC1CCCN(CC(O)COCc2ccccc2)C1 (stereo not drawn) -6.19%
Cc1cc(NC(=O)c2ccc(F)cc2)ccc1NC(=O)c1ccco1 -2.68%
Cn1c(Nc2ccc(F)cc2)nc2cc(-c3ccsc3)sc2c1=O 13.3%
COc1ccccc1NC(=O)CC(NCCN(C)C)C(=O)O (stereo not drawn) 3.36%
Cc1[nH]c2ccccc2c1C(=O)C(=O)NCc1nnnn1-c1cccc(F)c1 9.36%
CC1(C)CC(=O)C=C(c2ccc(COC(=O)c3cc(F)cc(F)c3)cc2)C1=O -15.2%
CC1Cc2[nH][nH]c(=O)c2C(C2CC2)O1 (stereo not drawn) 5.46%
O=C(CN1C(=O)NC2(CCc3ccccc32)C1=O)NC1CCCCC1 (stereo not drawn) -4.63%
CCOC(=O)[C@]12CCC=C1N(CCC1=CCCCC1)C(=O)[C@H](CC(=O)NCc1ccc(C)o1)C2 14%
Nc1cc(C(=O)N2CCN(c3ccccc3Cl)CC2)ccc1N1CC2CC(C1)c1cccc(=O)n1C2 (stereo not drawn) 1.93%
O=C(Nc1ccc(S(=O)(=O)Nc2nccs2)cc1)c1cc(-c2ccncc2)nc2ccccc12 3.63%
COCCCNC(=O)c1ccc(-c2c(C)noc2C)c2ccoc12 -5.17%
COc1ccc(NC(=O)CN(C)C(=O)c2cc(C)oc2C)cc1 7.15%
COc1ccc(N2C(=O)C(Cc3ccccc3)NC2=S)cc1 (stereo not drawn) 22.3%
CN1OC[C@@H]2CN(S(=O)(=O)c3cccc(C(F)(F)F)c3)[C@H](c3ccc(-c4cc5ccccc5o4)cc3)C[C@@H]21 -27.7%
Cn1nccc1C(=O)NC1CCCc2c1cnn2-c1ccc(F)cc1F (stereo not drawn) 10%
CN1CCN(C(=O)c2ccc(-c3cc4nc(NCc5cccnc5)n(C)c(=O)c4s3)cc2)CC1 48.9%
O=C1CCC(=O)N1CCC(=O)N(C(=O)NC1CCCCC1)C1CCCCC1 9.57%
COc1ccc(C(=O)Nc2sc(C)c(C)c2CN2CCOCC2)cc1 6.13%
O=C(Nc1cc(Br)ccc1F)c1nc[nH]c1C(=O)NCc1ccccc1 -18.9%
CCOC(=O)c1c(NC(=O)COC(=O)c2ccc(S(=O)(=O)C(F)F)cc2)sc(C(=O)N(C)C)c1C 12.2%
CC(OC(=O)c1cccnc1Cl)C(=O)NC1CCCCC1 (stereo not drawn) -11.3%
Cc1ccccc1CN1C(=O)CSCC1(C)C(=O)Nc1c(C)cccc1C (stereo not drawn) 8.92%
CC1(C(=O)NS(=O)(=O)c2cccc(F)c2)CCN1C(=O)Cc1ccc(Cl)cc1Cl (stereo not drawn) -4.91%
COc1cc(SC)ccc1C(=O)NCCOc1ccccc1Cl -26.1%
Cc1cccc(NC(=O)c2cccc(S(=O)(=O)N3CCCC3)c2)n1 -2.27%
COC(=O)c1ccc(Oc2nc(Nc3ccc(F)cc3)nc(N3CCCC3)n2)cc1 2.41%
O=C(CCNS(=O)(=O)c1ccc(Br)cc1)NCC1CCCO1 (stereo not drawn) 0.853%
O=C(CSc1nnc2ccccn12)c1ccccc1 11.5%
Cc1ccc(-c2ccc(C3=CC(=O)CC(C)(C)C3=O)cc2)cc1 4.58%
O=C(NCc1ccccc1)C1CNCC(C(=O)NCc2ccccc2)C1 (stereo not drawn) -2.63%
CN(Cc1ccccc1)C(=O)COc1ccccc1 -4.89%
CCOc1ccccc1C1CC(c2ccccc2)Nc2nc(N)nn21 (stereo not drawn) 4.9%
CCCC(=O)N1CCC1(C)C(=O)NCc1ccc(C(C)C)cc1 (stereo not drawn) 17.7%
Cc1ccc(-n2ncc3c2CCCC3NC(=O)c2cnccn2)cc1C (stereo not drawn) 8.53%
Cc1ccc(C(=O)NNC(=O)CSc2nnc3ccccn23)cc1 -23.9%
CCOC(=O)N1CCN(C(=O)C[C@@H]2C[C@@]3(C(=O)OC)CC(C)(C)CC=C3N(Cc3ccco3)C2=O)CC1 -19.4%
C[C@H](CO)N1C[C@H](C)[C@@H](CN(C)Cc2ccc3c(c2)OCO3)OCc2cnnn2CCCC1=O 12.5%
O=C(OCCOc1ccccc1F)c1cc(S(=O)(=O)N2CCOCC2)ccc1F 1.47%
CC(C)CCC(=O)Nc1cc(S(=O)(=O)N2CCOCC2)ccc1N1CCCC1 8.82%
O=C(N/N=C/c1ccc(OC(=O)c2ccccc2Cl)cc1)c1ccc(O)cc1 -23.4%
CCCCNC(=O)C(=O)c1ccccc1NC(C)=O 16%
O=C(Nc1nnc(-c2ccc(F)cc2)s1)c1c(F)cccc1Cl -21.4%
OC[C@@H]1CN(Cc2cccs2)C[C@H](n2cnc3c(NC4CCCC4)ncnc32)O1 6.84%
CCC(C)CN1C(=O)CSCC1(C)C(=O)NCc1ccccc1 (stereo not drawn) 2.26%
CC(=O)Nc1ccc(NC(=O)c2cc3sccc3n2Cc2ccc(F)cc2)cc1 -19.9%
O=C(Nc1sc2c(c1C(=O)O)CCC2)c1ccccc1F -23.1%
CCc1nc2ccc(C(=O)NC3CCN(Cc4ccccc4)CC3)cn2c1N(C)CCN1CCOCC1 7.53%
Cc1nc(NC(=O)C23CCC(C)(C(=O)O2)C3(C)C)sc1C (stereo not drawn) -14.9%
Cc1cc(Br)cn2c(Cc3ccsc3)c(-c3ccc(C#N)cc3)nc12 -7.25%
COc1c(Cl)cc(C(=O)Nc2ccc(Cl)cn2)cc1Cl 8.31%
CN1CCN(CCCNC(=O)c2cc3c(=O)oc4ccccc4c3s2)CC1 0.453%
CCOC1=C2CN(S(=O)(=O)c3ccc(C)cc3)[C@H](c3cccs3)C[C@H]2[C@H]2C(=O)N(c3ccccc3)C(=O)[C@H]2C1 19.3%
Cc1cc(Cl)ccc1OCCCC(=O)NCc1ccncc1 8.81%
CCOc1ccc(CNC(=O)C2CCN(c3nnc(-n4cccc4CNc4ccc(C)cc4)s3)CC2)cc1OC -7.98%
Cc1cc(Br)ccc1NC(=O)CCCOc1cc(=O)n(C)c2ccccc12 7.24%
CCOC(=O)c1cc2sccc2n1Cc1ccc(C#N)cc1 0%
NC(=O)CSc1nnc(-c2cccc(S(=O)(=O)N3CCOCC3)c2)o1 -1.36%
CSc1ncnc2c1ncn2CCCNCC1CCCCC1 8.69%
Cc1cccc(NS(=O)(=O)c2ccc(C)c(C(N)=O)c2)c1 8.25%
C[C@H](CO)N1C[C@H](C)[C@@H](CN(C)C(=O)c2cccc(F)c2)Oc2cc(-c3cncnc3)ccc2S1(=O)=O 18%
c1ccc(-c2csc(N3CCc4ccccc4C3)n2)cc1 3.39%
CCOc1ccc(S(=O)(=O)N(CC(=O)NCC(F)(F)F)Cc2ccco2)cc1 16%
CC(=O)Nc1ccc(C=Cc2ccc([N+](=O)[O-])cc2)cc1 9.15%
CCc1nc(SCC(=O)Nc2ccccc2OC)n[nH]1 9.23%
O=C(NCc1ccncc1)c1cccc(NS(=O)(=O)c2ccc(F)c(F)c2)c1 -12.2%
CC1(C(=O)NS(=O)(=O)c2cccs2)CCN1C(=O)Cc1ccc(-c2ccccc2)cc1 (stereo not drawn) -22.6%

Potency, active:
CN(C)S(=O)(=O)N1CCC(Oc2cccc(C(=O)NCCCC3CCCC3)c2)CC1 10 µM
CC(C)Cc1ccc(-c2cc3nc(NCc4cccc(Cl)c4)ccn3n2)cc1 2.82 µM
O=C1[C@H]2[C@@H](c3ccc(F)cc3)N3C(=O)N(c4ccc(C(F)(F)F)cc4)C(=O)[C@@]3(Cc3ccccc3)[C@H]2C(=O)N1C1CCCCC1 2.24 µM
CN(C)CCNC(=O)c1ccc(Cl)c2cc3ccccc3nc12 7.08 µM
O=C(Nc1ccc(Cl)cc1)C1Cc2c(-c3ccc4c(c3)OCO4)ccnc2O1 (stereo not drawn) 11.2 µM
CCCN(CC1COc2ccccc2O1)C(=S)Nc1ccc(C)cc1 (stereo not drawn) 11.2 µM
OC(COc1ccc(F)cc1Cl)CN1CCc2ccccc2C1 (stereo not drawn) 10 µM
Cc1cc(F)ccc1N1CCC(N2CCN(C)C(CCO)C2)CC1 (stereo not drawn) 4.47 µM
S=C(NCc1ccc(Cl)cc1)NC12CC3CC(CC(C3)C1)C2 8.91 µM
CN(C(=O)CC(NC(=O)c1ccccc1)(c1ccccc1)c1ccccc1)c1ccccc1 12.6 µM
Oc1ccccc1N1CCN(C(=S)NCc2ccccc2)CC1 11.2 µM
O=C(O)/C=C/C(=O)NNc1ccc([N+](=O)[O-])cc1 8.91 µM
CC1=NN(C(=O)c2ccc(Br)cc2)C(O)(c2ccccc2)C1 (stereo not drawn) 1.12 µM
Cc1ccc(S(=O)(=O)NCCC(=O)Nc2ccc(C)c(Cl)c2)cc1C 7.08 µM
CCOc1ccc(NS(=O)(=O)c2ccc(C(=O)NCC(c3ccccc3OC)N3CCCC3)cc2)cc1 (stereo not drawn) 11.2 µM
CCCOc1ccc(NC(=O)CC2C(=O)N(C)C(=S)N2Cc2ccc3c(c2)OCO3)cc1 (stereo not drawn) 10 µM
CSc1nsc(SC)c1NC(=O)OC1CCCCC1 7.08 µM
O=C(NCCC1CCCCN1S(=O)(=O)c1cccs1)C(=O)Nc1ccc(F)cc1F (stereo not drawn) 6.31 µM
CN(C)CCCN(C(=O)c1ccc(S(=O)(=O)N2CCCCCC2)cc1)c1nc2ccc(Br)cc2s1 3.55 µM
CCOc1cccc(C(=O)Nc2cnn(Cc3ccccc3)c2)c1 10 µM
COc1cc2c(cc1O)C(SC)=NC(C)(C)C2 10 µM
